Assay [1] is described as follows: inhibitors of TNFa-induced NFkB p65 translocation, primary screen, imaging, HUVEC, MLSMR starter and 10KST1 sets (AID 438;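 active = inhibition above 20% together with a positive visual image hit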;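 note: compound added about 3h40 before a 20 min TNFalpha stimulation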;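 for inhibition: signal is the nuclear over cytoplasmic p65 intensity ratio per well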). Conditions: HUVEC TNFa-induced p65 nuclear translocation; cell count: measured here: nuclei count (cytotoxicity indicator), at 2.08 µM; inhibition: at 2 µM, stronger effect = higher value, 0% TNFa-plus-vehicle, 100% no-TNFa wells.
The nature of assay [2]: inhibitors of mutant huntingtin aggregation, primary screen, imaging, exon1htt(103Q)mCFP cells, high-content imaging (AID 483;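 active = visual image review flags a hit and inhibition of aggregation exceeds 20%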;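 note: compound exposure lasted 3 days before fixation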;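 for nuclei count: percent of the per-plate median nuclei count of sample wells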). The following applies: exon1htt(103Q)mCFP cell line, aggregate imaging, at 2 µM; inhibition of aggregation: stronger effect = higher value; nuclei count: measured here: cell count, toxicity.
The nature of assay [3]: inhibitors of E-selectin induction by TNFa, primary screen, imaging, HUVEC, immunofluorescence, MLSMR starter and 10KST1 sets (AID 487;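 active = visually confirmed hit in the image check and inhibition above 20%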;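 for inhibition: signal is fraction of cell area covered by stained E-selectin grains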;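 for nuclei count: 100% = median nuclei count of all wells on the same plate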). Conditions: HUVEC TNFalpha-induced E-selectin immunofluorescence imaging, at 2 µM; inhibition: stronger effect = higher value; nuclei count: measured here: cell number, toxicity.
The nature of assay [4]: DUSP6 inhibitors restoring Erk phosphorylation by chemical complementation, primary imaging in DUSP6-transfected HeLa (AID 609;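 active = compounds giving at least 50% inhibition in the cell-based MKP-3 phosphatase rescue imaging test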;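 for inhibition: phospho-Erk level distribution per well compared with pooled transfected vehicle control wells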). The following applies: HeLa MKP-3 transfected, phospho-Erk imaging KS statistic, at 10 µM, cells stimulated with TPA for 15 min.
In assay [5] the target is Dual specificity protein phosphatase 6 (Homo sapiens) (UniProt Q16828). The description is as above. Conditions: HeLa MKP-3 transfected, phospho-Erk imaging KS statistic; at 10 µM; stronger effect = higher value; cells stimulated with TPA for 15 min.
Sequence of Dual specificity protein phosphatase 6 (Homo sapiens) (Q16828 whole entry, looked up): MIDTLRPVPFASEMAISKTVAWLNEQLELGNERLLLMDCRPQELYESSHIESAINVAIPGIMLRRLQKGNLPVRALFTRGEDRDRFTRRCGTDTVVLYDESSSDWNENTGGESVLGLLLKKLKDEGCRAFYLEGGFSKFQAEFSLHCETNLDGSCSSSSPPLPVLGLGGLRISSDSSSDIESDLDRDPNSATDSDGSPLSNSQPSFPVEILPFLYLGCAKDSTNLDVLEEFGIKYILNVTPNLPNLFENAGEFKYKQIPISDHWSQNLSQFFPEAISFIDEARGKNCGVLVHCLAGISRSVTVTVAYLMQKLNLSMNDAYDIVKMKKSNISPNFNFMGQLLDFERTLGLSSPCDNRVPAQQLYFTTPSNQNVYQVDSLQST
Assay [6] deals with Voltage-gated potassium channel subunit beta-2 (Rattus norvegicus) (UniProt P62483). Nature of the assay: KvBeta enzyme negative modulators, primary screen, biochemical, NADPH fluorescence (AID 622;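 active = fluorescence slope higher than the sample average by over 3 SD, cut at about -0.22 in these data, passing the limit was not always enough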;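 note: slope of raw intensity against log time taken from 70 to 1610 s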). Conditions: recombinant KvBeta, 4-cyanobenzaldehyde reduction, at 10 µM, stronger effect = higher value.
Sequence of Voltage-gated potassium channel subunit beta-2 (Rattus norvegicus) (P62483 whole entry, looked up): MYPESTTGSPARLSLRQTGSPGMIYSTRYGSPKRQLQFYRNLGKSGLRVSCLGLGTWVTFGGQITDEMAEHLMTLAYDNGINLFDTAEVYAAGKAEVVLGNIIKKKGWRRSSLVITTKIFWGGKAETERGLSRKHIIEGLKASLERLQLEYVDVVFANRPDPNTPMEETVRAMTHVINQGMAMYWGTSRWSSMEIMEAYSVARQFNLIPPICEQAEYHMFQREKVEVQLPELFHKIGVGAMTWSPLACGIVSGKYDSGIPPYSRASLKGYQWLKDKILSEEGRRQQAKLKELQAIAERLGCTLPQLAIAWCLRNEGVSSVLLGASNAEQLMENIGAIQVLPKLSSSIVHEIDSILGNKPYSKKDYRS
For assay [7] the target is unchanged. Nature of the assay: KvBeta positive modulators, primary screen, biochemical, NADPH fluorescence (AID 623;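 active = NADPH fluorescence slope more negative than the mean of all samples by about 3 SD, 99.7% confidence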;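 note: fluorescence intensity change per second fitted from 20 to 320 s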). The following applies: Recombinant KvBeta, NADPH fluorescence decrease slope, 10 min; at 10 µM; stronger effect = lower value.
The target of assay [8] is Alpha-2C adrenergic receptor (Homo sapiens) (UniProt P18825). Nature of the assay: modulators of alpha2C/GIRK thallium flux, primary screen, cell-based, HEK293 alpha2C/GIRK1/2 (AID 624;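 active = fluorescence slope after compound addition differing from the mean of all screened samples at 99.7% confidence, in either direction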;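 note: slope of fluorescence ratio to pre-addition baseline per second over 15 to 24 s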). Conditions: thallium flux BTC fluorescence, at 10 µM, actives lie on both sides.
Sequence of Alpha-2C adrenergic receptor (Homo sapiens) (P18825 whole entry, looked up): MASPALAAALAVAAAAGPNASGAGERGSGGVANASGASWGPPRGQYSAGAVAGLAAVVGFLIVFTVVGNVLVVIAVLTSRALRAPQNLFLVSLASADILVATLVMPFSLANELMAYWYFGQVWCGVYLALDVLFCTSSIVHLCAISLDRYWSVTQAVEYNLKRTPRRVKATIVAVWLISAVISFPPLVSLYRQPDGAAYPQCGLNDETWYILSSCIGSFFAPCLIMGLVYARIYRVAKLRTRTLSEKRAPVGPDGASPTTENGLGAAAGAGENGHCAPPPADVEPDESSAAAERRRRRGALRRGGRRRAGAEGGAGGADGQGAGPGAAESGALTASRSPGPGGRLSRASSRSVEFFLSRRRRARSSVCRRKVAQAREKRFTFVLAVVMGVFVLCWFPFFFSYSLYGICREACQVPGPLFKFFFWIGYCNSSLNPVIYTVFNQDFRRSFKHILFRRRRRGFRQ
A short description of assay [9]: inhibitors of larval lipid processing in zebrafish, primary screen, whole organism, PED6 fluorescence, gall bladder and intestine (AID 686;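 active = a full or partial loss of lipid-probe fluorescence in the fish gall bladder, intestine or both, judged by eye; inactive = no fluorescence loss, or compound toxic to the fish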;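 note: larvae 5 to 7 days old with five fish per well; signal comes from phospholipase A2 cleavage of quenched PED6 carried via bile; overnight exposure to compound and PED6 before scoring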). Conditions: Zebrafish larvae PED6 lipid processing, fluorescence scoring; screened at 20 µM (by protocol).
Assay [10] in a line: inhibitors of Chlamydomonas gravitaxis, primary screen, whole organism, Chlamydomonas reinhardtii, WT vs cilia-less mutant, absorbance, 96-well (AID 463189;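 active = inhibition at or above 50% relative to wild type and mutant plate controls; inactive = inhibition below 50%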;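 note: 0% = wild type cc124 cells in DMSO and 100% = ciliumless bld1 mutant cells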). Conditions: OD600 absorbance, 2 days, at 10 µM, stronger effect = higher value.
Assay [11] in a line: inhibitors of Sendai virus-induced IRF3 signaling, primary screen, TLR/RLR signaling modifier project, cell-based, Sendai virus stimulus, luciferase, 10K MLSCN set (AID 602276;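 active = inhibition at or above 50% at 10 µM; inactive = inhibition below 50%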;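 note: firefly luciferase from ISG56 promoter only with Renilla not read in this screen; 0% = Sendai virus plus DMSO and 100% = medium plus DMSO without virus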). The following applies: HEK293 RL24 IRF3 luciferase reporter, at 10 µM, stronger effect = higher value. In general terms: A reporter such as luciferase makes a cellular process visible.
The nature of assay [12]: inhibitors of poly I:C-induced TLR3 signaling, primary screen, cell-based, poly I:C stimulus, luciferase, 10K MLSCN set (AID 602277). Conditions: HEK293-TLR3 RL24 IRF3 luciferase reporter, at 10 µM, stronger effect = higher value.
Where [13] appears, read: measured here: cell density z-score.
[14] abbreviates: measured here: nuclear c-Myc green intensity z-score.
Setting [15] is: measured here: nuclear pErk red intensity z-score, stronger effect = higher value.

One may read the inhibition as the relative decrease from the control value, in per cent.

The source made the active and inactive calls.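 Rule for the calls, unless noted: active = inhibition of the reporter signal at or above 50%; inactive = inhibition below 50%.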

On to `COc1ccc(NC(=O)CSC2=C(C#N)C(c3ccco3)C3=C(CCCC3=O)N2)c(OC)c1` (stereo unspecified), for which, in assay [1], the cell count worked out at 429. In addition, the inhibition in assay [1] is 1.6% (inactive); in [3], -47.9% (inactive); in assay [5], 13.4% (inactive); in assay [10], 26.6% (inactive); in assay [11], 17.5% (inactive); in [12], 18.8% (inactive). Moreover, in assay [2], the inhibition of aggregation is -5.2% (inactive). Further, the values for the nuclei count in [2] and in [3] were 95.8% and 104%, respectively. Also, the figures for the z-score in assay [4] (setting [13]), in [4] (setting [14]) and in assay [4] (setting [15]) were -1.49, 0.542 and 0.619, respectively. For the same compound, the fluorescence slope in [6] was -0.456 (inactive). Moreover, the NADPH fluorescence slope in [7] was -9.4e-06 (inactive). Moreover, the slope in assay [8] is 0.00706 (inactive). Further, the result in assay [9] was inactive.
With `COc1ccc(OC)c(C2=Nn3c(nnc3C3CCCCC3)SC2)c1`, in assay [1], the cell count came out at 580. For the same compound, the inhibition in [1] is -3.9% (inactive); in assay [3] it was -38.3% (inactive); in assay [5], 2.92% (inactive); in assay [10], 25.7% (inactive); in assay [11] it was 5.58% (inactive); in [12] it was 19.6% (inactive). Further, in [2], the inhibition of aggregation is 18.9% (inactive). For the same compound, the values for the nuclei count in assay [2] and in assay [3] were 77.4% and 118%, respectively. Besides, the z-score in assay [4] (setting [13]) is -0.0238; in assay [4] (setting [14]), 2.3; in assay [4] (setting [15]) it was -0.394. In assay [6], the fluorescence slope was -0.431 (inactive). Besides, the NADPH fluorescence slope in assay [7] was -0.000148 (inactive). Also, the slope in [8] was 0.00512 (inactive). The result in assay [9] was inactive.
Turning to `COc1ccc(C2/C(=C(/O)c3ccc(OC(C)C)cc3)C(=O)C(=O)N2CCCN2CCOCC2)cc1` (stereo unspecified), in assay [1], the cell count stood at 466. For the same compound, the inhibition is 4.1% (inactive) in [1]; -19.1% (inactive) in [3]; -11.9% (inactive) in assay [5]; -1.04% (inactive) in assay [10]; 9.78% (inactive) in assay [11]; 13.7% (inactive) in assay [12]. Also, the inhibition of aggregation in assay [2] was -2.7% (inactive). Also, the figures for the nuclei count in assay [2] and in assay [3] were 102% and 134%, respectively. Further, the z-score in assay [4] (setting [13]) was -0.477; in assay [4] (setting [14]), 0.263; in [4] (setting [15]) it was 0.227. For the same compound, the fluorescence slope in assay [6] is -0.319 (inactive). Further, the NADPH fluorescence slope in assay [7] is -2e-05 (inactive). Further, the slope in assay [8] is 0.00508 (inactive). Moreover, the compound was called inactive in [9].

The record behind these values is PubChem BioAssay.
